Screens from PubChem.
NALP3 yeast inh – blocks the NALP3 inflammasome reconstituted in yeast; Yeast reconstituted NLRP3/ASC/caspase-1, beta-gal luminescence, 24 h; inhibition, % at 10 µM; actives 0.39% (n = 330,000); AID 2825;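 active means inhibition of 50% or more; inactive means inhibition below 50%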;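 further: plate controls were induced DMSO wells for no effect and uninduced yeast grown without galactose for full effect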
tim23-1 inh – growth inhibitors of tim23-1 mutant yeast | S. cerevisiae tim23-1 growth, BacTiter-Glo luminescence, 24 h | inhibition, % at 20 µM | actives 1.3% (n = 330,000) | AID 463212;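 active means growth inhibition of the mutant yeast at or above 50%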;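 further: temperature-sensitive mutant grown at 25 °C; plate controls were DMSO-treated mutant yeast for no effect and medium wells lacking yeast for full effect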
TIM10 inh – inhibits growth of TIM10 yeast strain. inhibition, % at 10 µM. AID 463195. actives 1.4% (n = 330,000). S. cerevisiae TIM10 strain growth, BacTiter-Glo luminescence, 24 h;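 active means inhibition of 40% or more at the single tested concentration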;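 further: wild-type TIM10 isogenic control strain grown at permissive 25 °C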
tim10-1 inh – inhibits growth of tim10-1 mutant yeast; S. cerevisiae tim10-1 ts strain growth, BacTiter-Glo, 24 h; inhibition, % at 20 µM; actives 2.2% (n = 330,000); AID 463190;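 active means inhibition of at least 40%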;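 further: mutant grown at 25 °C; 0% = DMSO wells with yeast and 100% = wells holding no yeast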
NALP1 inh – blocks the NALP1 inflammasome reconstituted in yeast; S. cerevisiae NALP1/ASC/caspase-1 growth, X-gal OD620, 72 h; inhibition, % at 10 µM; actives 0.61% (n = 280,000); AID 2071; in the data active means inhibition mostly above about 24%, no sharp cut-off; inactive means mostly below about 32%
NALP3 yeast conf – NALP3 inhibition confirmation in yeast. shares compounds with NALP3 yeast inh. yeast expressing human NALP3, luminescence. inhibition, % at 10 µM. actives 81% (n = 1,300). AID 435006; in the data active means inhibition above about 48%
Casp1-ASC yeast – counter-screen for NALP3 inhibitors: yeast caspase-1-ASC; shares compounds with NALP3 yeast inh; yeast expressing Caspase-1-ASC, luminescence counter screen; inhibition, % at 10 µM; actives 66% (n = 1,000); AID 488784
NALP3 yeast rt – retest-confirmed inhibitor of NALP3 in yeast; shares compounds with NALP3 yeast inh; yeast expressing human NALP3, luminescence read-out; inhibition, % at 10 µM; actives 53% (n = 1,000)
An asterisk follows results filed as active; nt = no result shown; ! = repeats disagree. In the library only some 4% were active in any assay of this set; here they are far more common. Unless noted, no stated cut-off is given here; in the data, active means inhibition above about 50%; inactive means the rest.

SMILES | NALP3 yeast inh | tim23-1 inh | TIM10 inh | tim10-1 inh | NALP1 inh | NALP3 yeast conf | Casp1-ASC yeast | NALP3 yeast rt
Cc1sc2nc(C3CC3)nc(SCC(=O)NCc3ccco3)c2c1C | 51* | 19 | -44 | 12 | 18 | 26 | nt | nt
COc1cccc(Oc2nc(-c3ccccc3O)nc3ccccc23)c1 | -7 | -3 | -1 | 11 | 8 | nt | nt | nt
Cc1cc(C)c(S(=O)(=O)N2CCCC(C(=O)NC3CCCC3)C2)c(C)c1 (centres undefined) | 5 | 29 | 6 | 15 | 12 | nt | nt | nt
CC(C)(C)NC(=O)[C@]1(C)CCC[C@@]2(C)C3CC[C@@]4(C)C[C@]3(CCC21)CC4=O (some centres undefined) | 52* | 24 | 9 | 17 | nt | 42 | 44 | 42
Cc1ccc(S(=O)(=O)CCC(=O)OC2CC(C)OC2=O)cc1 (centres undefined) | 0 | 18 | -4 | 1 | nt | nt | nt | nt
O=c1cc(-c2ccc(O)cc2)oc2ccc3ccccc3c12 | 61* | 49 | 18 | 33 | nt | 81* | 58* | 54*
Cc1ccc2sc(NC(=O)CSc3nc(C)cc(C)c3C#N)nc2c1 | 51* | 18 | 7 | 4 | 13 | 41 | 11 | 17
O=S(=O)(c1c(Cl)sc(Cl)c1Br)N1CCCC1 | 64* | -16 | -48 | -43 | 9 | 64* | 62* | 67*
O=C(C[n+]1cccc(C(=O)N/N=C/c2cccc([N+](=O)[O-])c2)c1)c1ccccc1 | 25 | 21 | 10 | 1 | nt | nt | nt | nt
CCCNC(=O)c1cc2cc([N+](=O)[O-])ccc2s1 | 52* | 10 | -11 | 3 | 14 | 41 | 44 | 38
COc1ccc(-n2nnnc2S(=O)(=O)CC(=O)N2CCCCC2)cc1 | 57* | 28 | 23 | 35 | -4 | 62* | 63* | 39
COc1ccc(N2CCC(CNC(=S)Nc3cccc(C)c3)C2)cc1 (centres undefined) | 18 | 41 | 26 | -6 | 5 | nt | nt | nt
COc1ccc(NC(=O)CN(c2ccc(C)cc2)S(=O)(=O)c2c(C)nn(C)c2C)cc1 | 1 | 15 | 9 | 29 | -4 | nt | nt | nt
CCn1cnc2sc(-c3ccccc3)cc2c1=O | 63* | 6 | 2 | 15 | 25 | 56* | 66* | 56*
CCN(CC(=O)Nc1ccccc1C(F)(F)F)C(=O)CCS(=O)(=O)c1ccc(C)cc1 | 9 | 12 | 3 | 3 | nt | nt | nt | nt
O=C(OCCCc1cc2ccccc2c(=O)o1)c1ccc2c(c1)OCO2 | 53* | 28 | -18 | -5 | nt | 37 | 30 | 30
Cc1ccccc1NC(=O)c1ccc(Nc2c([N+](=O)[O-])cc([N+](=O)[O-])c3ccccc23)cc1 | 56* | 17 | 18 | 13 | -4 | -9 | nt | nt
Cn1c(O)c(N=NC(=O)CNC(=O)c2ccco2)c2ccccc21 | 17 | 1 | -2 | 10 | nt | nt | nt | nt
Cc1c(C=O)c2ccccn2c1C(=O)c1ccccc1 | 56* | 32 | -17 | 17 | 19 | 59* | 55* | 41
CCn1nnc(NC(=S)NC(=O)c2ccc(-c3cccc(Cl)c3)o2)n1 | 36 | 41 | 35 | 35 | nt | nt | nt | nt
c1ccc(Oc2cc(-c3ccccc3)ncn2)cc1 | 52* | 25 | 1 | 15 | 1 | 47 | 71* | 55*
CSc1ccccc1NC(=S)NC1CCCC1 | 17 | 17 | 9 | 22 | 10 | nt | nt | nt
O=C(NNC(=O)c1ccccc1F)c1ccc(-c2ccc(Cl)cc2)o1 | 54* | 12 | 1 | -7 | nt | 59* | 8 | 49
Cc1ccc(NC(=O)COc2coc(CN3CCN(c4ccccc4)CC3)cc2=O)cc1 | 31 | -2 | 2 | -11 | nt | nt | nt | nt
Cc1ccc(/C=N/N(C)S(=O)(=O)c2ccc(C)cc2)cc1 | 51* | 25 | 3 | 17 | 2 | 58* | 58* | 33
SMILES | NALP3 yeast inh | tim23-1 inh | TIM10 inh | tim10-1 inh | NALP1 inh | NALP3 yeast conf | Casp1-ASC yeast | NALP3 yeast rt
COc1ccc(OC)c(CNC(=O)C(C)n2nc(C)c3c(C)n(-c4ccccc4)nc3c2=O)c1 (centres undefined) | 2 | -5 | 1 | 7 | -9 | nt | nt | nt
CCOC(=O)c1c(NC(=O)CSc2nnc(C)o2)sc(C)c1C | 52* | 31 | 10 | 10 | nt | 54* | 48 | 34
Cc1ccc(-c2csc(NS(=O)(=O)c3cccc(F)c3)n2)o1 | 12 | 5 | 5 | 10 | nt | nt | nt | nt
CN(CCOc1ccccc1)c1ccc(S(=O)(=O)N2CCCCC2)cn1 | 55* | 33 | -5 | 24 | -9 | 60* | 47 | 52*
COc1ccc(NC(=O)CN(C)C2=NS(=O)(=O)c3ccccc32)cc1Cl | 15 | 11 | 0 | 0 | nt | nt | nt | nt
COC(=O)[C@H](Cc1ccccc1)NC(=O)Cn1cnc2c(NCc3ccccc3)ncnc21 | nt | 16 | -12 | 6 | nt | nt | nt | nt
Cc1ccccc1OCC(=O)O/N=C(\N)c1ccncc1 | 13 | 8 | -2 | 2 | 24 | nt | nt | nt
O=C(Nc1cc2ccccc2oc1=O)c1ccccc1 | 60* | 2 | 13 | 16 | 11 | 73* | 51* | 53*
CCOC(=O)Cc1csc(NC(=O)c2cccc([N+](=O)[O-])c2)n1 | 59* | 11 | -28 | -12 | 22 | 76* | 69* | 51*
CCCn1c2c(c(O)c(C(=O)Nc3ccc(OCC)cc3)c1=O)CCCC2 | 20 | 4 | 8 | -4 | -7 | nt | nt | nt
O=C(c1cccs1)c1coc2ccc(O)cc12 | 67* | 12 | 39 | -12 | 0 | 86* | 87* | 76*
COc1ccc2nc(SCC(=O)NC3CCCC3)c(C)cc2c1 | 58* | 2 | 16 | 5 | 14 | 71* | 53* | 49
CCOC(=O)c1ccc2nc3c(cc2c1)CCS3 | 56* | 29 | 14 | -5 | -8 | 66* | 66* | 46
CN=c1oc2ccc(Cl)cc2cc1C(N)=O | 51* | 23 | 21 | 29 | 9 | 46 | 17 | 16
O=C(NNC(=O)c1ccc(Br)o1)c1csc(N2CCOCC2)n1 | 16 | 14 | 5 | 10 | nt | nt | nt | nt
CCC1Oc2ccccc2N(Cc2ccccc2C)C1=O (centres undefined) | -151 | 18 | 21 | 20 | -20 | -22 | nt | nt
NCCNc1ccc([N+](=O)[O-])c(Sc2nc3ccccc3[nH]2)c1 | 8 | 14 | 10 | 12 | 24 | nt | nt | nt
CC(C)(C)c1ccc(/C=N/NC(=S)NCc2ccccc2)cc1 | 13 | -2 | 3 | -4 | 12 | nt | nt | nt
CO/N=C/NC(=O)Cc1cn(-c2ncc(C(F)(F)F)cc2Cl)c2ccccc12 | 56* | 27 | 3 | 6 | 14 | 64* | 38 | 38
CSc1nsc(SCC(=O)NCc2ccc(C)cc2)n1 | 51* | 25 | -17 | -8 | -7 | 62* | 44 | 39
